{"source": "paper PMC12820563", "about": "“FoxP3 forms a head-to-head dimer in vivo and stabilizes its multimerization on adjacent microsatellites”", "note": "Whole data set: some 16,000 sequences, median “rpm ratio (pull-down/input)” near 0.94, cut for the highest 2% near 1.7. Many of the other results were omitted from the sample, so the highest values are more common in it than they were.", "data": [{"target": "T1, MBP-FoxP1dN (Mus musculus, UniProt P58462 326-579)", "T1 sequence": "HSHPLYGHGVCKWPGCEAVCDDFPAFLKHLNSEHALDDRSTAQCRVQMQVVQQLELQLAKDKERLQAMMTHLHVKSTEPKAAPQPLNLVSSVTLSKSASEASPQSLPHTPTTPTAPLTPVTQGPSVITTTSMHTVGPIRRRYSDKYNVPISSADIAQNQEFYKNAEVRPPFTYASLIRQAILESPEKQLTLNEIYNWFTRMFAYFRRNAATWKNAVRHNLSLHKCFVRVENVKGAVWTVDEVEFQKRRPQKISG", "experiment": "PD-seq (MBP pull-down with sequencing); 20 mM Tris-HCl pH 7.5, 100 mM NaCl, 1.5 mM MgCl2, 0.4 uM protein, 0.1 uM dsDNA library, 30 min, room temperature, amylose pull-down; high values mean tight binding", "settings": "protein: recombinant; tags: His6-MBP; chain copies: 2; dsDNA, one strand shown", "in_short": "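Binding is the reads-per-million enrichment of pull-down relative to input, pooled across replicates. For this, 0.4 µM His6-MBP-tagged mouse FoxP3 or FoxP1 fragment lacking the N-terminus, made in E. coli, was incubated with 0.1 µM Klenow-filled double-stranded degenerate DNA library for 30 min at room temperature in Tris pH 7.5 buffer with NaCl and MgCl2. Complexes bound to amylose resin were washed three times before proteinase K released the DNA for PCR barcoding and Illumina sequencing.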", "values": [{"sequence": "GATGATTGTTCTCCCAGCTGATGAATTATGATGTTCGAGTAAACAAATTTTCCTAATCTTTCTGTTCAAGCGCCATCTAC", "binding signal": "1.22 RPM ratio (pull-down/input)"}, {"sequence": "GATGATTGTTCTCCCAGCTGATGAATTGTTTTATTCGAGTAAACAAATTTTCCTAATCTTTCTGTTCAAGCGCCATCTAC", "binding signal": "1.6 RPM ratio (pull-down/input)"}, {"sequence": "GATGATTGTTCTCCCAGCTGATGAATTTGTTATATCGAGTAAACAAATTTTCCTAATCTTTCTGTTCAAGCGCCATCTAC", "binding signal": "1.5 RPM ratio (pull-down/input)"}, {"sequence": "GATGATTGTTCTCCCAGCTGATGAATTATCATCATCGAGTAAACAAATTTTCCTAATCTTTCTGTTCAAGCGCCATCTAC", "binding signal": "1.12 RPM ratio (pull-down/input)"}, {"sequence": "GATGATTGTTCTCCCAGCTGATGAATTGTGTAAATCGAGTAAACAAATTTTCCTAATCTTTCTGTTCAAGCGCCATCTAC", "binding signal": "1.59 RPM ratio (pull-down/input)"}, {"sequence": "GATGATTGTTCTCCCAGCTGATGAATTTTATTGGTCGAGTAAACAAATTTTCCTAATCTTTCTGTTCAAGCGCCATCTAC", "binding signal": "1.74 RPM ratio (pull-down/input)"}, {"sequence": "GATGATTGTTCTCCCAGCTGATGAATTTGTCAAATCGAGTAAACAAATTTTCCTAATCTTTCTGTTCAAGCGCCATCTAC", "binding signal": "1.17 RPM ratio (pull-down/input)"}, {"sequence": "GATGATTGTTCTCCCAGCTGATGAATTCGGGGCCTCGAGTAAACAAATTTTCCTAATCTTTCTGTTCAAGCGCCATCTAC", "binding signal": "0.744 RPM ratio (pull-down/input)"}, {"sequence": "GATGATTGTTCTCCCAGCTGATGAATTGATGCATTCGAGTAAACAAATTTTCCTAATCTTTCTGTTCAAGCGCCATCTAC", "binding signal": "1.74 RPM ratio (pull-down/input)"}, {"sequence": "GATGATTGTTCTCCCAGCTGATGAATTTGTTGCATCGAGTAAACAAATTTTCCTAATCTTTCTGTTCAAGCGCCATCTAC", "binding signal": "1.84 RPM ratio (pull-down/input)"}, {"sequence": "GATGATTGTTCTCCCAGCTGATGAATTTATTATCTCGAGTAAACAAATTTTCCTAATCTTTCTGTTCAAGCGCCATCTAC", "binding signal": "1.41 RPM ratio (pull-down/input)"}, {"sequence": "GATGATTGTTCTCCCAGCTGATGAATTGCATTTTTCGAGTAAACAAATTTTCCTAATCTTTCTGTTCAAGCGCCATCTAC", "binding signal": "1.69 RPM ratio (pull-down/input)"}, {"sequence": "GATGATTGTTCTCCCAGCTGATGAATTGATGATGTCGAGTAAACAAATTTTCCTAATCTTTCTGTTCAAGCGCCATCTAC", "binding signal": "1.39 RPM ratio (pull-down/input)"}, {"sequence": "GATGATTGTTCTCCCAGCTGATGAATTAGATTTCTCGAGTAAACAAATTTTCCTAATCTTTCTGTTCAAGCGCCATCTAC", "binding signal": "0.85 RPM ratio (pull-down/input)"}, {"sequence": "GATGATTGTTCTCCCAGCTGATGAATTACTTTGCTCGAGTAAACAAATTTTCCTAATCTTTCTGTTCAAGCGCCATCTAC", "binding signal": "1.02 RPM ratio (pull-down/input)"}, {"sequence": "GATGATTGTTCTCCCAGCTGATGAATTACTATTATCGAGTAAACAAATTTTCCTAATCTTTCTGTTCAAGCGCCATCTAC", "binding signal": "1.87 RPM ratio (pull-down/input)"}, {"sequence": "GATGATTGTTCTCCCAGCTGATGAATTCTTTTTTTCGAGTAAACAAATTTTCCTAATCTTTCTGTTCAAGCGCCATCTAC", "binding signal": "1.07 RPM ratio (pull-down/input)"}, {"sequence": "GATGATTGTTCTCCCAGCTGATGAATTTCAGTTATCGAGTAAACAAATTTTCCTAATCTTTCTGTTCAAGCGCCATCTAC", "binding signal": "1.02 RPM ratio (pull-down/input)"}, {"sequence": "GATGATTGTTCTCCCAGCTGATGAATTGCTTATTTCGAGTAAACAAATTTTCCTAATCTTTCTGTTCAAGCGCCATCTAC", "binding signal": "1.62 RPM ratio (pull-down/input)"}, {"sequence": "GATGATTGTTCTCCCAGCTGATGAATTGTTGATGTCGAGTAAACAAATTTTCCTAATCTTTCTGTTCAAGCGCCATCTAC", "binding signal": "2.27 RPM ratio (pull-down/input)"}, {"sequence": "GATGATTGTTCTCCCAGCTGATGAATTGATTGTTTCGAGTAAACAAATTTTCCTAATCTTTCTGTTCAAGCGCCATCTAC", "binding signal": "1.61 RPM ratio (pull-down/input)"}, {"sequence": "GATGATTGTTCTCCCAGCTGATGAATTTCTAGCATCGAGTAAACAAATTTTCCTAATCTTTCTGTTCAAGCGCCATCTAC", "binding signal": "1.06 RPM ratio (pull-down/input)"}, {"sequence": "GATGATTGTTCTCCCAGCTGATGAATTGGCACAATCGAGTAAACAAATTTTCCTAATCTTTCTGTTCAAGCGCCATCTAC", "binding signal": "1.34 RPM ratio (pull-down/input)"}, {"sequence": "GATGATTGTTCTCCCAGCTGATGAATTTTTACTATCGAGTAAACAAATTTTCCTAATCTTTCTGTTCAAGCGCCATCTAC", "binding signal": "1.1 RPM ratio (pull-down/input)"}, {"sequence": "GATGATTGTTCTCCCAGCTGATGAATTTGCCTCCTCGAGTAAACAAATTTTCCTAATCTTTCTGTTCAAGCGCCATCTAC", "binding signal": "0.95 RPM ratio (pull-down/input)"}, {"sequence": "GATGATTGTTCTCCCAGCTGATGAATTTTCAACATCGAGTAAACAAATTTTCCTAATCTTTCTGTTCAAGCGCCATCTAC", "binding signal": "1.14 RPM ratio (pull-down/input)"}, {"sequence": "GATGATTGTTCTCCCAGCTGATGAATTTATGCAGTCGAGTAAACAAATTTTCCTAATCTTTCTGTTCAAGCGCCATCTAC", "binding signal": "1.11 RPM ratio (pull-down/input)"}, {"sequence": "GATGATTGTTCTCCCAGCTGATGAATTGACCGAGTCGAGTAAACAAATTTTCCTAATCTTTCTGTTCAAGCGCCATCTAC", "binding signal": "0.835 RPM ratio (pull-down/input)"}, {"sequence": "GATGATTGTTCTCCCAGCTGATGAATTAATTTCCTCGAGTAAACAAATTTTCCTAATCTTTCTGTTCAAGCGCCATCTAC", "binding signal": "0.884 RPM ratio (pull-down/input)"}, {"sequence": "GATGATTGTTCTCCCAGCTGATGAATTTGATTGCTCGAGTAAACAAATTTTCCTAATCTTTCTGTTCAAGCGCCATCTAC", "binding signal": "1.16 RPM ratio (pull-down/input)"}, {"sequence": "GATGATTGTTCTCCCAGCTGATGAATTAGACAGTTCGAGTAAACAAATTTTCCTAATCTTTCTGTTCAAGCGCCATCTAC", "binding signal": "0.913 RPM ratio (pull-down/input)"}, {"sequence": "GATGATTGTTCTCCCAGCTGATGAATTCGGACCGTCGAGTAAACAAATTTTCCTAATCTTTCTGTTCAAGCGCCATCTAC", "binding signal": "0.773 RPM ratio (pull-down/input)"}, {"sequence": "GATGATTGTTCTCCCAGCTGATGAATTAACTACCTCGAGTAAACAAATTTTCCTAATCTTTCTGTTCAAGCGCCATCTAC", "binding signal": "0.879 RPM ratio (pull-down/input)"}, {"sequence": "GATGATTGTTCTCCCAGCTGATGAATTTAAAACATCGAGTAAACAAATTTTCCTAATCTTTCTGTTCAAGCGCCATCTAC", "binding signal": "1.37 RPM ratio (pull-down/input)"}, {"sequence": "GATGATTGTTCTCCCAGCTGATGAATTTTTTATCTCGAGTAAACAAATTTTCCTAATCTTTCTGTTCAAGCGCCATCTAC", "binding signal": "0.997 RPM ratio (pull-down/input)"}]}]}
